Assay results from article PMC11006913.

Columns and labels:
Experiment in all cases: PBM; 200 nM protein, PBS
Conditions in all cases: dsDNA, one strand shown
HESX1 [1] = target: HESX1 (Homo sapiens, UniProt Q9UBX0 95-180, R165K)
SHOX [2] = target: SHOX (Homo sapiens, UniProt O15266 103-189)
HESX1 [3] = target: HESX1 (Homo sapiens, UniProt Q9UBX0 95-180)
SHOX [4] = target: SHOX (Homo sapiens, UniProt O15266 103-189, R173C)
HESX1 [5] = target: HESX1 (Homo sapiens, UniProt Q9UBX0 95-180, R109Q)
HESX1 [6] = target: HESX1 (Homo sapiens, UniProt Q9UBX0 95-180, P111T)
Chain of HESX1 (Homo sapiens, UniProt Q9UBX0 95-180, P111T) (Q9UBX0 95-180 P111T): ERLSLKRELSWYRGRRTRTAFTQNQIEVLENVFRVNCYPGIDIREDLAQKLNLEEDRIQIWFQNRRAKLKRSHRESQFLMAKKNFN

HESX1 [7] = target: HESX1 (Homo sapiens, UniProt Q9UBX0 95-180, F115L)
Chain of HESX1 (Homo sapiens, UniProt Q9UBX0 95-180, F115L) (Q9UBX0 95-180 F115L): as the sequence (Q9UBX0 95-180 P111T) above, with T17P, F21L counted along it

ALX4 [8] = target: ALX4 (Homo sapiens, UniProt Q9H161 200-286)
Chain of ALX4 (Homo sapiens, UniProt Q9H161 200-286) (Q9H161 200-286): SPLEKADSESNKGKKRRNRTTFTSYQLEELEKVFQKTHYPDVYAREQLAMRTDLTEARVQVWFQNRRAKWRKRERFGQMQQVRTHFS

ALX4 [9] = target: ALX4 (Homo sapiens, UniProt Q9H161 200-286, Q225E)
Chain of ALX4 (Homo sapiens, UniProt Q9H161 200-286, Q225E) (Q9H161 200-286 Q225E): as the sequence (Q9H161 200-286) above, with Q26E counted along it

ALX1 [10] = target: ALX1 (Homo sapiens, UniProt Q15699 118-204, L144V)
Chain of ALX1 (Homo sapiens, UniProt Q15699 118-204, L144V) (Q15699 118-204 L144V): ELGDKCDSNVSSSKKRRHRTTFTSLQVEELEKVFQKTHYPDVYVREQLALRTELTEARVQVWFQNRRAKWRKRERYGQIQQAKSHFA

ALX3 [11] = target: ALX3 (Homo sapiens, UniProt O95076 139-225, N203Q)
Chain of ALX3 (Homo sapiens, UniProt O95076 139-225, N203Q) (O95076 139-225 N203Q): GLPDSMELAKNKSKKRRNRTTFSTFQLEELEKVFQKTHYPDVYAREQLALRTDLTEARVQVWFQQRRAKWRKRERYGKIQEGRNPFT

ALX1 [12] = target: ALX1 (Homo sapiens, UniProt Q15699 118-204, L144R)
Chain of ALX1 (Homo sapiens, UniProt Q15699 118-204, L144R) (Q15699 118-204 L144R): as the sequence (Q15699 118-204 L144V) above, with V27R counted along it

ALX3 [13] = target: ALX3 (Homo sapiens, UniProt O95076 139-225)
Chain of ALX3 (Homo sapiens, UniProt O95076 139-225) (O95076 139-225): as the sequence (O95076 139-225 N203Q) above, with Q65N counted along it

PROP1 [14] = target: PROP1 (Homo sapiens, UniProt O75360 56-141)
Chain of PROP1 (Homo sapiens, UniProt O75360 56-141) (O75360 56-141): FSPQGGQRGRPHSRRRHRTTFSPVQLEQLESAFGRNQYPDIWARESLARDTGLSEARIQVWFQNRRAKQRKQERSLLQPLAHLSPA

PROP1 [15] = target: PROP1 (Homo sapiens, UniProt O75360 56-141, R99H)
Chain of PROP1 (Homo sapiens, UniProt O75360 56-141, R99H) (O75360 56-141 R99H): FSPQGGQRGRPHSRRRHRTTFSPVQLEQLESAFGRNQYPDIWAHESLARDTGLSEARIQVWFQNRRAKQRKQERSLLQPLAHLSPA

ALX3 [16] = target: ALX3 (Homo sapiens, UniProt O95076 139-225, L168Q)
Chain of ALX3 (Homo sapiens, UniProt O95076 139-225, L168Q) (O95076 139-225 L168Q): as the sequence (O95076 139-225 N203Q) above, with L30Q, Q65N counted along it

ALX3 [17] = target: ALX3 (Homo sapiens, UniProt O95076 139-225, L168V)
Chain of ALX3 (Homo sapiens, UniProt O95076 139-225, L168V) (O95076 139-225 L168V): as the sequence (O95076 139-225 N203Q) above, with L30V, Q65N counted along it

PROP1 [18] = target: PROP1 (Homo sapiens, UniProt O75360 56-141, F88S)
Chain of PROP1 (Homo sapiens, UniProt O75360 56-141, F88S) (O75360 56-141 F88S): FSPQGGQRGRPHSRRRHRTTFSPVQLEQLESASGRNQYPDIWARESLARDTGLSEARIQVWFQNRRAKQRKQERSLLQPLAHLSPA

ALX1 [19] = target: ALX1 (Homo sapiens, UniProt Q15699 118-204)
Chain of ALX1 (Homo sapiens, UniProt Q15699 118-204) (Q15699 118-204): as the sequence (Q15699 118-204 L144V) above, with V27L counted along it

ALX3 [20] = target: ALX3 (Homo sapiens, UniProt O95076 139-225, N203S)
Chain of ALX3 (Homo sapiens, UniProt O95076 139-225, N203S) (O95076 139-225 N203S): as the sequence (O95076 139-225 N203Q) above, with Q65S counted along it

Chain of SHOX (Homo sapiens, UniProt O15266 103-189) (O15266 103-189): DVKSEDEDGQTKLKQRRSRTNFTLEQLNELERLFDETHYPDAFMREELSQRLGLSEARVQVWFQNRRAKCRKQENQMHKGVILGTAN
Chain of HESX1 (Homo sapiens, UniProt Q9UBX0 95-180) (Q9UBX0 95-180): as the sequence (Q9UBX0 95-180 P111T) above, with T17P counted along it
Chain of SHOX (Homo sapiens, UniProt O15266 103-189, R173C) (O15266 103-189 R173C): as the sequence (O15266 103-189) above, with R71C counted along it
Chain of HESX1 (Homo sapiens, UniProt Q9UBX0 95-180, R109Q) (Q9UBX0 95-180 R109Q): as the sequence (Q9UBX0 95-180 P111T) above, with R15Q, T17P counted along it
Chain of HESX1 (Homo sapiens, UniProt Q9UBX0 95-180, R165K) (Q9UBX0 95-180 R165K): as the sequence (Q9UBX0 95-180 P111T) above, with T17P, R71K counted along it

Sequence | binding signal (HESX1 [1]) | binding signal (SHOX [2]) | binding signal (HESX1 [3]) | binding signal (SHOX [4]) | binding signal (HESX1 [5]) | binding signal (HESX1 [6]) | binding signal (HESX1 [7]) | binding signal (ALX4 [8]) | binding signal (ALX4 [9]) | binding signal (ALX1 [10]) | binding signal (ALX3 [11]) | binding signal (ALX1 [12]) | binding signal (ALX3 [13]) | binding signal (PROP1 [14]) | binding signal (PROP1 [15]) | binding signal (ALX3 [16]) | binding signal (ALX3 [17]) | binding signal (PROP1 [18]) | binding signal (ALX1 [19]) | binding signal (ALX3 [20])
CCTTCGAG | 6.45 upbm affinity estimate (log intensity, higher = more binding, comparable within an allelic series) | 7.09 upbm affinity estimate (log intensity, higher = more binding, comparable within an allelic series) | 6.39 upbm affinity estimate (log intensity, higher = more binding, comparable within an allelic series) | 7.23 upbm affinity estimate (log intensity, higher = more binding, comparable within an allelic series) | 6.55 upbm affinity estimate (log intensity, higher = more binding, comparable within an allelic series) | 6.56 upbm affinity estimate (log intensity, higher = more binding, comparable within an allelic series) | 6.63 upbm affinity estimate (log intensity, higher = more binding, comparable within an allelic series) |  |  |  |  |  |  |  |  |  |  |  |  | 
CCAATTAG | 13.5 upbm affinity estimate (log intensity, higher = more binding, comparable within an allelic series) | 12.8 upbm affinity estimate (log intensity, higher = more binding, comparable within an allelic series) | 13.4 upbm affinity estimate (log intensity, higher = more binding, comparable within an allelic series) | 10.3 upbm affinity estimate (log intensity, higher = more binding, comparable within an allelic series) | 10.5 upbm affinity estimate (log intensity, higher = more binding, comparable within an allelic series) | 12.2 upbm affinity estimate (log intensity, higher = more binding, comparable within an allelic series) | 8.12 upbm affinity estimate (log intensity, higher = more binding, comparable within an allelic series) | 14.1 upbm affinity estimate (log intensity, higher = more binding, comparable within an allelic series) | 13.6 upbm affinity estimate (log intensity, higher = more binding, comparable within an allelic series) | 12 upbm affinity estimate (log intensity, higher = more binding, comparable within an allelic series) | 8.31 upbm affinity estimate (log intensity, higher = more binding, comparable within an allelic series) | 11.7 upbm affinity estimate (log intensity, higher = more binding, comparable within an allelic series) | 12.7 upbm affinity estimate (log intensity, higher = more binding, comparable within an allelic series) | 11.9 upbm affinity estimate (log intensity, higher = more binding, comparable within an allelic series) | 12.1 upbm affinity estimate (log intensity, higher = more binding, comparable within an allelic series) | 10.9 upbm affinity estimate (log intensity, higher = more binding, comparable within an allelic series) | 10.4 upbm affinity estimate (log intensity, higher = more binding, comparable within an allelic series) | 7.63 upbm affinity estimate (log intensity, higher = more binding, comparable within an allelic series) | 12.7 upbm affinity estimate (log intensity, higher = more binding, comparable within an allelic series) | 8.47 upbm affinity estimate (log intensity, higher = more binding, comparable within an allelic series)
GAAGGCGC | 6.55 upbm affinity estimate (log intensity, higher = more binding, comparable within an allelic series) | 7.24 upbm affinity estimate (log intensity, higher = more binding, comparable within an allelic series) | 6.36 upbm affinity estimate (log intensity, higher = more binding, comparable within an allelic series) | 7.21 upbm affinity estimate (log intensity, higher = more binding, comparable within an allelic series) | 6.47 upbm affinity estimate (log intensity, higher = more binding, comparable within an allelic series) | 6.47 upbm affinity estimate (log intensity, higher = more binding, comparable within an allelic series) | 6.58 upbm affinity estimate (log intensity, higher = more binding, comparable within an allelic series) |  |  |  |  |  |  |  |  |  |  |  |  | 
GGAGCGCA | 6.3 upbm affinity estimate (log intensity, higher = more binding, comparable within an allelic series) | 7.21 upbm affinity estimate (log intensity, higher = more binding, comparable within an allelic series) | 6.37 upbm affinity estimate (log intensity, higher = more binding, comparable within an allelic series) | 7.1 upbm affinity estimate (log intensity, higher = more binding, comparable within an allelic series) | 6.4 upbm affinity estimate (log intensity, higher = more binding, comparable within an allelic series) | 6.31 upbm affinity estimate (log intensity, higher = more binding, comparable within an allelic series) | 6.34 upbm affinity estimate (log intensity, higher = more binding, comparable within an allelic series) |  |  |  |  |  |  |  |  |  |  |  |  | 
AATTAGTG | 12.1 upbm affinity estimate (log intensity, higher = more binding, comparable within an allelic series) | 12 upbm affinity estimate (log intensity, higher = more binding, comparable within an allelic series) | 12.2 upbm affinity estimate (log intensity, higher = more binding, comparable within an allelic series) | 9.65 upbm affinity estimate (log intensity, higher = more binding, comparable within an allelic series) | 9.26 upbm affinity estimate (log intensity, higher = more binding, comparable within an allelic series) | 10.9 upbm affinity estimate (log intensity, higher = more binding, comparable within an allelic series) | 7.88 upbm affinity estimate (log intensity, higher = more binding, comparable within an allelic series) | 13.9 upbm affinity estimate (log intensity, higher = more binding, comparable within an allelic series) | 13.2 upbm affinity estimate (log intensity, higher = more binding, comparable within an allelic series) | 11.8 upbm affinity estimate (log intensity, higher = more binding, comparable within an allelic series) | 8.36 upbm affinity estimate (log intensity, higher = more binding, comparable within an allelic series) | 11.4 upbm affinity estimate (log intensity, higher = more binding, comparable within an allelic series) | 12.4 upbm affinity estimate (log intensity, higher = more binding, comparable within an allelic series) | 11.3 upbm affinity estimate (log intensity, higher = more binding, comparable within an allelic series) | 11.4 upbm affinity estimate (log intensity, higher = more binding, comparable within an allelic series) | 10.7 upbm affinity estimate (log intensity, higher = more binding, comparable within an allelic series) | 10.1 upbm affinity estimate (log intensity, higher = more binding, comparable within an allelic series) | 7.69 upbm affinity estimate (log intensity, higher = more binding, comparable within an allelic series) | 12.5 upbm affinity estimate (log intensity, higher = more binding, comparable within an allelic series) | 8.46 upbm affinity estimate (log intensity, higher = more binding, comparable within an allelic series)
GGAAGACC | 6.27 upbm affinity estimate (log intensity, higher = more binding, comparable within an allelic series) | 7.12 upbm affinity estimate (log intensity, higher = more binding, comparable within an allelic series) | 6.19 upbm affinity estimate (log intensity, higher = more binding, comparable within an allelic series) | 7.18 upbm affinity estimate (log intensity, higher = more binding, comparable within an allelic series) | 6.45 upbm affinity estimate (log intensity, higher = more binding, comparable within an allelic series) | 6.41 upbm affinity estimate (log intensity, higher = more binding, comparable within an allelic series) | 6.45 upbm affinity estimate (log intensity, higher = more binding, comparable within an allelic series) |  |  |  |  |  |  |  |  |  |  |  |  | 
ATTAATGC | 8.93 upbm affinity estimate (log intensity, higher = more binding, comparable within an allelic series) |  | 9.02 upbm affinity estimate (log intensity, higher = more binding, comparable within an allelic series) |  |  |  |  |  |  |  |  |  |  |  |  |  |  |  |  | 
AATTAAGG | 11.4 upbm affinity estimate (log intensity, higher = more binding, comparable within an allelic series) | 11.7 upbm affinity estimate (log intensity, higher = more binding, comparable within an allelic series) | 11.4 upbm affinity estimate (log intensity, higher = more binding, comparable within an allelic series) | 9.49 upbm affinity estimate (log intensity, higher = more binding, comparable within an allelic series) | 8.76 upbm affinity estimate (log intensity, higher = more binding, comparable within an allelic series) | 10.3 upbm affinity estimate (log intensity, higher = more binding, comparable within an allelic series) | 7.55 upbm affinity estimate (log intensity, higher = more binding, comparable within an allelic series) | 13.6 upbm affinity estimate (log intensity, higher = more binding, comparable within an allelic series) | 12.8 upbm affinity estimate (log intensity, higher = more binding, comparable within an allelic series) |  | 8.39 upbm affinity estimate (log intensity, higher = more binding, comparable within an allelic series) |  | 12.2 upbm affinity estimate (log intensity, higher = more binding, comparable within an allelic series) | 11 upbm affinity estimate (log intensity, higher = more binding, comparable within an allelic series) | 10.8 upbm affinity estimate (log intensity, higher = more binding, comparable within an allelic series) | 10.4 upbm affinity estimate (log intensity, higher = more binding, comparable within an allelic series) | 9.9 upbm affinity estimate (log intensity, higher = more binding, comparable within an allelic series) | 7.57 upbm affinity estimate (log intensity, higher = more binding, comparable within an allelic series) |  | 8.48 upbm affinity estimate (log intensity, higher = more binding, comparable within an allelic series)
CAATTACG | 12 upbm affinity estimate (log intensity, higher = more binding, comparable within an allelic series) | 11.8 upbm affinity estimate (log intensity, higher = more binding, comparable within an allelic series) | 12.1 upbm affinity estimate (log intensity, higher = more binding, comparable within an allelic series) | 9.27 upbm affinity estimate (log intensity, higher = more binding, comparable within an allelic series) | 8.68 upbm affinity estimate (log intensity, higher = more binding, comparable within an allelic series) | 10.6 upbm affinity estimate (log intensity, higher = more binding, comparable within an allelic series) | 7.47 upbm affinity estimate (log intensity, higher = more binding, comparable within an allelic series) |  |  | 11.2 upbm affinity estimate (log intensity, higher = more binding, comparable within an allelic series) |  | 10.9 upbm affinity estimate (log intensity, higher = more binding, comparable within an allelic series) |  |  | 11 upbm affinity estimate (log intensity, higher = more binding, comparable within an allelic series) |  |  |  | 12.1 upbm affinity estimate (log intensity, higher = more binding, comparable within an allelic series) | 
AATTAACG | 11.7 upbm affinity estimate (log intensity, higher = more binding, comparable within an allelic series) | 11.6 upbm affinity estimate (log intensity, higher = more binding, comparable within an allelic series) | 11.7 upbm affinity estimate (log intensity, higher = more binding, comparable within an allelic series) | 9.39 upbm affinity estimate (log intensity, higher = more binding, comparable within an allelic series) | 8.98 upbm affinity estimate (log intensity, higher = more binding, comparable within an allelic series) | 10.4 upbm affinity estimate (log intensity, higher = more binding, comparable within an allelic series) | 7.64 upbm affinity estimate (log intensity, higher = more binding, comparable within an allelic series) | 13.9 upbm affinity estimate (log intensity, higher = more binding, comparable within an allelic series) | 13 upbm affinity estimate (log intensity, higher = more binding, comparable within an allelic series) | 11.6 upbm affinity estimate (log intensity, higher = more binding, comparable within an allelic series) | 8.41 upbm affinity estimate (log intensity, higher = more binding, comparable within an allelic series) | 11.2 upbm affinity estimate (log intensity, higher = more binding, comparable within an allelic series) | 12.5 upbm affinity estimate (log intensity, higher = more binding, comparable within an allelic series) | 11.3 upbm affinity estimate (log intensity, higher = more binding, comparable within an allelic series) | 11.2 upbm affinity estimate (log intensity, higher = more binding, comparable within an allelic series) | 10.5 upbm affinity estimate (log intensity, higher = more binding, comparable within an allelic series) | 10.1 upbm affinity estimate (log intensity, higher = more binding, comparable within an allelic series) | 7.84 upbm affinity estimate (log intensity, higher = more binding, comparable within an allelic series) | 12.2 upbm affinity estimate (log intensity, higher = more binding, comparable within an allelic series) | 8.55 upbm affinity estimate (log intensity, higher = more binding, comparable within an allelic series)
TAATTGAA | 12.9 upbm affinity estimate (log intensity, higher = more binding, comparable within an allelic series) | 12 upbm affinity estimate (log intensity, higher = more binding, comparable within an allelic series) | 12.9 upbm affinity estimate (log intensity, higher = more binding, comparable within an allelic series) | 9.58 upbm affinity estimate (log intensity, higher = more binding, comparable within an allelic series) | 9.18 upbm affinity estimate (log intensity, higher = more binding, comparable within an allelic series) | 11.4 upbm affinity estimate (log intensity, higher = more binding, comparable within an allelic series) | 7.71 upbm affinity estimate (log intensity, higher = more binding, comparable within an allelic series) | 13.9 upbm affinity estimate (log intensity, higher = more binding, comparable within an allelic series) | 13.2 upbm affinity estimate (log intensity, higher = more binding, comparable within an allelic series) | 11.6 upbm affinity estimate (log intensity, higher = more binding, comparable within an allelic series) | 8.33 upbm affinity estimate (log intensity, higher = more binding, comparable within an allelic series) | 11.3 upbm affinity estimate (log intensity, higher = more binding, comparable within an allelic series) | 12.5 upbm affinity estimate (log intensity, higher = more binding, comparable within an allelic series) | 11.5 upbm affinity estimate (log intensity, higher = more binding, comparable within an allelic series) | 11.6 upbm affinity estimate (log intensity, higher = more binding, comparable within an allelic series) | 10.6 upbm affinity estimate (log intensity, higher = more binding, comparable within an allelic series) | 10 upbm affinity estimate (log intensity, higher = more binding, comparable within an allelic series) | 7.68 upbm affinity estimate (log intensity, higher = more binding, comparable within an allelic series) | 12.3 upbm affinity estimate (log intensity, higher = more binding, comparable within an allelic series) | 8.47 upbm affinity estimate (log intensity, higher = more binding, comparable within an allelic series)
